DRD3 agonist = D3 dopamine receptor (human) agonism; P35462; D3R DiscoveRx beta-arrestin cells, luminescence, 90 min; max activation, %; 0.58% of 410,000 active; AID 652048; in the data active means max activation above about 30%; further: 0% is about no effect
Target sequence (P35462 whole entry, looked up): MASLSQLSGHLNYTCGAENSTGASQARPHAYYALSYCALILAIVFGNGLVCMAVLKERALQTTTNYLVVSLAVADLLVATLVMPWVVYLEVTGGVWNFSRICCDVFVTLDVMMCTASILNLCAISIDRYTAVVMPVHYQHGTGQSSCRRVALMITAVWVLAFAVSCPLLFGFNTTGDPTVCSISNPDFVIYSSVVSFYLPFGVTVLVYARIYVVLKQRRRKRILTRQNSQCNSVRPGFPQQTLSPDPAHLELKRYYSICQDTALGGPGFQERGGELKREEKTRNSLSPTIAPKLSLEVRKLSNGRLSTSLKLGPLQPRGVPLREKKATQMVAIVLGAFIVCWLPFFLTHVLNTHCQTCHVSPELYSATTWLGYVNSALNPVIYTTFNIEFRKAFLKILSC
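Agonist-mode cell screen: cells plated at 1500/well and incubated overnight at 37 °C, then exposed to library compounds for 90 min at 37 °C. Detection reagent was added for 30–60 min at room temperature, and luminescence was read.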
ATXN2 expr inh = inhibitors of ATXN2 expression | HEK-293 ATXN2-luciferase reporter, luminescence, 24 h | Potency, µM (top dose mostly 57 µM), inactives show at the highest dose activity change, negative = inhibition, most hits filed as inhibitors | 0.72% of 360,000 active; further: potency means the concentration at half of the fitted maximal effect; on the % scale 0 is the no-effect control and ±100 the full control effect; nearly all actives have a fitted effect of over 55% in size
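ATXN2-luciferase reporter cells (luciferase flanked by upstream and downstream ATXN2 gene portions) were treated 24 h at 37 °C with compounds at up to 57 uM. SteadyGlo luminescence gave expression; GF-AFC fluorescence gave viability.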
S2 tox = viability counter-screen for ATXN expression inhibitors; S2 cells (HEK-293 line with an ATXN2-luciferase reporter) viability, CellTiter-Fluor protease fluorescence, 24 h; Potency, µM (series often up to 56.7 µM), usual class: cytotoxic; 0.49% of 400,000 active; AID 651635; further: potency means the concentration at half of the fitted maximal effect; nearly all actives have a fitted effect of over 40% in size
D3 antag = blocks the human D3 dopamine receptor; max response, negative = inhibition, %; 2.5% of 360,000 active; D3R cells, DiscoveRx beta-arrestin luminescence, antagonist mode; active compounds read low; in the data active means max response below about -50%; inconclusive means no clear call, values can overlap the other calls; further: on the % scale 0 is the no-effect control and ±100 the full control effect
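Cells expressing the human receptor were seeded at 1500 cells/well, incubated overnight at 37 degrees C in 5% CO2, then exposed to library compounds with dopamine controls for 90 minutes at 37 degrees C before luminescent detection.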
Integrin act MD = activators of alpha7 integrin expression for muscular dystrophy; alpha7betagal myoblasts, beta-gal FDG fluorescence, 48 h; Potency, µM (series often up to 38.3 µM), for inactives: at the highest dose activation, most hits filed as activators; 0.064% of 350,000 active;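 further: potency means the concentration at half of the fitted maximal effect; 100% = response of the positive control SU9516; nearly all actives have a fitted effect of over 60% in size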
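Alpha7betagal+/- myoblasts (passage 13) were plated 16-24 hr, then exposed to compounds (1:260 dilution of DMSO stock) for 48 hours at 37C. After MPER lysis, β-galactosidase reporter activity was read as FDG fluorescence (ex 480/em 540) after 30 minutes.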
IL1B secr inh = inhibitors of inflammasome signaling (IL-1 beta secretion) | THP-1 LPS/ATP IL-1B secretion, AlphaLISA, 16 h; active compounds read low | activity change, % at 57.5 µM | AID 743279 | 4.7% of 360,000 active; in the data active means activity change below about -50%; inconclusive means mostly about -30% to -49%; further: on the % scale 0 is the no-effect control and ±100 the full control effect
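Secreted IL-1B measured by AlphaLISA bead assay after 16 h compound exposure of THP-1 cells; compounds (final up to 57.5 uM) added 1 h before LPS (250 ng/mL) and ATP (1.25 mM) stimulation; lower signal means less secretion.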
The depositor's hits bear a star. Hits are enriched below; roughly 7% of the tested compounds scored in any of these assays. Unless noted, the call rests on the fitted dose curve; in most records, active means well fitted curve in the direction sought with a large enough effect; inconclusive means small, poorly fitted or top-dose-only effect, or another doubt; inactive means no such curve, though single readings can be large; an effect the other way counts as inactive or inconclusive.

CCCCCCCCNCCS(=O)(=O)NCc1ccc(OC)cc1 was read as DRD3 agonist -24.2, ATXN2 expr inh inconclusive, S2 tox inconclusive, D3 antag -63.1*, Integrin act MD -42.6% and IL1B secr inh -50.3*.
For Cc1ccc(C)c(OCCCN2CCCC2)c1 the results were DRD3 agonist -59.7, ATXN2 expr inh -0.8%, S2 tox inactive, D3 antag inconclusive, Integrin act MD 0.0% and IL1B secr inh 4.6.
CCOC(=O)c1cc(C)n(CCc2ccccc2)c1C was read as DRD3 agonist -7.1, ATXN2 expr inh 20.6%, S2 tox inactive, D3 antag inconclusive, Integrin act MD 27.1% and IL1B secr inh inconclusive.
For c1ccc(-c2oc3ncnc(NCCCN4CCOCC4)c3c2-c2ccccc2)cc1 the results were DRD3 agonist -1.6, ATXN2 expr inh inconclusive, S2 tox inactive, D3 antag -64.8*, Integrin act MD -3.7% and IL1B secr inh -22.2.
O=S(=O)(Oc1ccccc1)c1ccc(Cl)c(Cl)c1 was read as DRD3 agonist 2.3, ATXN2 expr inh -3.4%, S2 tox inactive, D3 antag 4.8, Integrin act MD 0.0% and IL1B secr inh -13.1.
For NS(=O)(=O)c1ccc(CCNC(=O)COc2ccc3c4c(c(=O)oc3c2)CCC4)cc1 the results were DRD3 agonist -3.2, ATXN2 expr inh -7.0%, S2 tox inactive, D3 antag -10.6, Integrin act MD -26.3% and IL1B secr inh 6.4.
For CSc1ccc(S(=O)(=O)N2CCC(C(=O)N3CCc4ccccc4C3)CC2)cc1 the results were DRD3 agonist -5.2, ATXN2 expr inh -11.5%, S2 tox inactive, D3 antag 8.1, Integrin act MD -36.0% and IL1B secr inh -63.9*.
Screening COc1ccc(NC(=O)C2(C)Cc3c(-c4ccc(NC(C)=O)cc4)ccnc3O2)cc1 (stereo not drawn) returned DRD3 agonist -6.2, ATXN2 expr inh 2.4%, S2 tox inactive, D3 antag 0.0 and IL1B secr inh inconclusive.
Screening COC(=O)CN1C(=O)C(C)(C)Oc2ccc(C(=O)NC3CCCC3)cc21 returned DRD3 agonist -24.7, ATXN2 expr inh -8.9%, S2 tox inactive, D3 antag 1.1, Integrin act MD inconclusive and IL1B secr inh 31.0.
COc1ccc(-c2nc(-c3ccccc3)nc(N3CCN(C)CC3)c2C#N)cc1 was read as DRD3 agonist -11.7, ATXN2 expr inh -20.8%, S2 tox inactive, D3 antag -85.3*, Integrin act MD 0.7% and IL1B secr inh -20.6.
Screening COc1cc(C2Nc3cccc4cccc(c34)N2)ccc1OC(C)=O returned DRD3 agonist -3.9, ATXN2 expr inh -10.0%, S2 tox inactive, D3 antag -4.1, Integrin act MD 2.6% and IL1B secr inh 0.0.
For CC(C)(C)c1cc(S(=O)(=O)CCc2ccccn2)cc(C(C)(C)C)c1F the results were DRD3 agonist 0.7, ATXN2 expr inh 0.2%, S2 tox inactive, D3 antag -10.2, Integrin act MD inconclusive and IL1B secr inh -87.6*.
Screening O=C1NC2(C=Cc3c(ccc4ccccc34)O2)Oc2ccccc21 (stereo not drawn) returned DRD3 agonist -3.8, ATXN2 expr inh -26.8%, S2 tox inconclusive, D3 antag -51.0*, Integrin act MD -34.5% and IL1B secr inh -4.7.
Screening Cc1ccc(CN2CCSc3ccc(C(=O)N4CCOCC4)cc32)cc1 returned DRD3 agonist 4.6, ATXN2 expr inh -15.4%, S2 tox inconclusive, D3 antag 10.6, Integrin act MD 11.1% and IL1B secr inh -18.8.
Screening CSCCC(NS(=O)(=O)c1ccc2ccccc2c1)C(=O)OCC(=O)c1ccc(C(C)C)cc1 (stereo not drawn) returned DRD3 agonist 2.5, ATXN2 expr inh 1.9%, S2 tox inactive, D3 antag -10.8, Integrin act MD -4.4% and IL1B secr inh 3.0.

High-throughput results deposited in PubChem BioAssay by National Center for Advancing Translational Sciences (NCATS).
